# Bioassay records as filed in PubChem.
# Rows were chosen to be rich in hits. Some 3.4% of all compounds tested hit in one or more screens of this group.
# GPR151 ag: human GPR151 activation; Q8TDV0; PathHunter beta-arrestin GPR151 cells, luminescence; activation, % at 11.2 µM; 650,000 tested, 1% active; AID 1508602; in the data active means activation above about 4.9%;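 further: 0% = median of compound wells and 100% = cells with positive control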
# MITF inh: inhibitors of human MITF | AID 1259374 | 650,000 tested, 0.91% active | O75030 | inhibition, % at 2.6 µM | AlphaScreen MITF homodimerization, bead proximity signal; in the data active means inhibition above about 50%;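 further: 0% = vehicle wells with protein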
# FBW7 act: human FBW7 E3 ligase activation, primary screen | AID 1259310 | normalized activity (activation), % at 26.1 µM | Q969H0 | AlphaScreen FBW7–phospho-cyclin E peptide binding, activator screen | 650,000 tested, 0.13% active; in the data active means normalized activity above about 1.9%;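 further: purified mutant Fbw7 with reduced substrate affinity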
# Target sequence (Q969H0 whole entry, looked up): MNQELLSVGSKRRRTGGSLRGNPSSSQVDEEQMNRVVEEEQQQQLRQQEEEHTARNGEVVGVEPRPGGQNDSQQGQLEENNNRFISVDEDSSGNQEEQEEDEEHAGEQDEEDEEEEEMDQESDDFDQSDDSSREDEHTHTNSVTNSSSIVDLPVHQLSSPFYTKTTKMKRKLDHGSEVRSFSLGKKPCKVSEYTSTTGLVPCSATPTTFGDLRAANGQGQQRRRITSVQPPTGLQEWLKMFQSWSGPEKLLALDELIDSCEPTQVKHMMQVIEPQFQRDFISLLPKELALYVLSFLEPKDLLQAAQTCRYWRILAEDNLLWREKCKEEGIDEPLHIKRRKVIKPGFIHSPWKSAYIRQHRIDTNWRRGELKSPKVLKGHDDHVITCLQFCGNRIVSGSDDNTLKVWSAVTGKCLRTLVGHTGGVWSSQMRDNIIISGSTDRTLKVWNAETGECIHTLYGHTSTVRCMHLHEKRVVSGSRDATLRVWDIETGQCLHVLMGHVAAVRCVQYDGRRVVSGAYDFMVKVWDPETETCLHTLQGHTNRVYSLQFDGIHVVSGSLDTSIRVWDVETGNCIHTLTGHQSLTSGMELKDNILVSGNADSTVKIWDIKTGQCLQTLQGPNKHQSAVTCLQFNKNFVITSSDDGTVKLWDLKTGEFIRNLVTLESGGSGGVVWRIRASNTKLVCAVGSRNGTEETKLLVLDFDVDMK
# TEAD-YAP block: TEAD-YAP interaction inhibition; HEK-TIYL cells, TEAD-Gal4/YAP UAS-luciferase luminescence; inhibition, % at 9.12 µM; 640,000 tested, 1.4% active; AID 1259422; in the data active means inhibition above about 32%;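 further: 0% = median of test compound wells and 100% = reference inhibitor wells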
# GPR151 conf act: confirmation of human GPR151 activators; 6,700 tested, under 10 active; AID 1508609; shares compounds with GPR151 ag; activation, % at 11.2 µM; GPR151 PathHunter beta-arrestin cells, luminescence, 90 min; % of EA-reagent control over plate median;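 active means mean percent activation across replicates above the confirmation screen cutoff of 4.91%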
# GPR119 ag: activates human GPR119 in a GPR151 counter-screen; 6,700 tested, 0.3% active; shares compounds with GPR151 ag; activation, % at 11.2 µM; GPR119 PathHunter beta-arrestin cells, luminescence, 90 min; 0 = compound-well median, 100 = enzyme-acceptor control;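 active means mean percent activation in the counterscreen above 29.09%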;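 further: counterscreen on off-target GPR119 to flag nonselective hits from the GPR151 activator screen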
# An asterisk follows results filed as active; . = not tested or not shown; ! = not active in a repeat.
SMILES,GPR151 ag,MITF inh,FBW7 act,TEAD-YAP block,GPR151 conf act,GPR119 ag
CC1(C)Oc2ccc(C(=O)N3CCCC3)cc2N(CC(=O)NCc2ccccc2)C1=O,6.1*,7.8,0.0,-2.2,1.7,7.7
O=C(CN1CCOCC1)Nc1sc2c(c1C(=O)c1ccc(Cl)cc1)CCC2,0.8,5.9,0.1,7.7,.,.
CCOc1ccc(S(=O)(=O)NCC(c2ccco2)S(=O)(=O)c2ccc(C)cc2)cc1 (centres undefined),8.4*,11.2,0.3,0.0,-1.3,-11.3
COc1ccc(-c2nc(Nc3ccc(N4CCOCC4)cc3)c3ncn(Cc4ccc(C(F)(F)F)cc4)c3n2)cc1,11.6*,-1.3,-0.1,8.8,0.5,-6.6
CCOC(=O)COc1ccc(S(=O)(=O)NC(C)CC)cc1 (centres undefined),5.3*,-4.2,-0.1,3.9,-0.2,9.3
CCCNC(=O)c1cccc(N2CCC(N3CCOCC3)CC2)n1,1.0,13.0,0.0,2.6,.,.
Cc1ccc(C(=O)NN=C2CCC(C)CC2)cc1 (centres undefined),8.1*,9.8,0.0,-17.3,1.8,-9.1
O=C(CN1C(=O)COc2cc(S(=O)(=O)N3CCOCC3)ccc21)NC1CCCC1,-0.1,1.9,-0.2,-1.5,.,.
CCOC(=O)c1cc(S(=O)(=O)Nc2ccc(OC)c(OC)c2)cn1C,0.3,-20.2,0.2,7.7,.,.
COc1ccc(N(CCCN2C(=O)c3cccc4cccc(c34)C2=O)C(=O)c2ccc([N+](=O)[O-])cc2Cl)cc1,12.4*,-4.2,-0.2,4.7,-0.3,-0.1
CCC(=O)N=c1sc2cc(F)cc(F)c2n1C,8.1*,12.3,0.0,2.0,-0.2,-3.2
COc1cccc2cc(C(=O)/C=C/c3cccc(F)c3)c(=O)oc12,5.4*,-6.5,-0.1,-2.0,0.0,1.0
CC(C)c1ncn(-c2ccc(Nc3nccc(-c4cccc(N5CCOCC5)c4)n3)cc2)n1,0.2,14.2,0.1,-2.3,.,.
COc1ccccc1NC(=O)c1ccc(NC(=O)COC(=O)c2ccc(O)cc2)cc1,5.4*,-0.2,-0.4,12.8,-1.6,-14.6
COc1cc(OC)c(/C=N/N2CCN(Cc3cccc4ccccc34)CC2)c(OC)c1,0.9,12.4,-0.5,12.7,.,.
COc1ccc(C(=O)NNC(=O)CSc2nc3sc(C)c(C)c3c(=O)[nH]2)cc1,4.5,16.9,0.0,7.1,.,.
CO[C@H]1C=CO[C@@]2(C)Oc3c(C)c(O)c4c(O)c(c(C=NN5CCN(C)CC5)c(O)c4c3C2=O)NC(=O)C(C)=CC=C[C@H](C)[C@H](O)[C@@H](C)[C@@H](O)[C@@H](C)[C@H](OC(C)=O)[C@@H]1C,6.0*!,-4.2,-0.2,.,0.0,-6.3
Cc1nc2ncnn2c(N2CCC(C(=O)Nc3ccc(F)cc3)CC2)c1C,5.4*,-11.3,-0.3,8.4,0.2,8.6
CCOC(=O)CNc1nc2ccc(C)cc2n2cnnc12,0.2,5.2,0.1,3.4,.,.
Cc1ccc(C(=O)Nc2ccc(Br)cc2C)o1,1.0,5.8,-0.3,-58.1,.,.
CC(C)(C)C1CCc2c(sc3nc(-c4ccccn4)[nH]c(=O)c23)C1 (centres undefined),0.0,8.1,0.0,0.7,.,.
O=C(CNS(=O)(=O)c1ccccc1)OCc1ccc(Cl)cc1,-0.6,6.8,0.3,2.6,.,.
CC(=O)N(C)c1ccc(NC(=O)COc2ccccc2C)cc1,0.7,-7.5,-0.1,1.4,.,.
CC(C)OC(=O)c1c(NC(=O)c2ccccc2Br)sc2c1CCCC2,3.1,2.7,0.1,-4.6,.,.
CSc1ccc(CN2CCN(S(=O)(=O)c3ccc4ccccc4c3)CC2)cc1,0.8,1.1,0.0,0.9,.,.
SMILES,GPR151 ag,MITF inh,FBW7 act,TEAD-YAP block,GPR151 conf act,GPR119 ag
O=C(CSc1ccc(-c2ccccn2)nn1)N1CCN(c2ccccc2)CC1,-0.6,8.9,-1.6,7.1,.,.
CN(Cc1ccccc1)c1cc(-c2ccncc2)nc(-c2ccccn2)n1,0.4,3.0,-0.1,0.5,.,.
CC(C)N(CCNC(=O)c1cccc(NCCCN2CCCC2=O)c1)C(C)C,5.0*,3.1,0.0,-0.5,-0.6,5.2
O=C(CCc1nnc(CCCc2ccccc2)o1)N1CCCCC1CCO (centres undefined),-2.4,9.4,-0.1,-35.6,.,.
Cc1ccc2occ(CN3Cc4ccccc4OC(C)C3)c(=O)c2c1 (centres undefined),0.1,-0.3,-0.3,-2.6,.,.
CCN(CC(=O)Nc1ccc(NC(C)=O)cc1)S(=O)(=O)/C=C/c1ccccc1,7.4*,5.2,0.0,-3.1,0.2,4.2
